# Experimental data taken from ChEMBL document CHEMBL1961873, “Compounds: GSK PKIS; Assays: Nanosyn kinase panel” (2012).
# What was measured:
# [1] = molecular target: T1, Serine/threonine-protein kinase TBK1 (Homo sapiens) (UniProt Q9UHD2); details: at 1 µM;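 also: values are mean inhibition of TBK1, screened as part of the GSK published kinase inhibitor set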
# T1 sequence (whole entry): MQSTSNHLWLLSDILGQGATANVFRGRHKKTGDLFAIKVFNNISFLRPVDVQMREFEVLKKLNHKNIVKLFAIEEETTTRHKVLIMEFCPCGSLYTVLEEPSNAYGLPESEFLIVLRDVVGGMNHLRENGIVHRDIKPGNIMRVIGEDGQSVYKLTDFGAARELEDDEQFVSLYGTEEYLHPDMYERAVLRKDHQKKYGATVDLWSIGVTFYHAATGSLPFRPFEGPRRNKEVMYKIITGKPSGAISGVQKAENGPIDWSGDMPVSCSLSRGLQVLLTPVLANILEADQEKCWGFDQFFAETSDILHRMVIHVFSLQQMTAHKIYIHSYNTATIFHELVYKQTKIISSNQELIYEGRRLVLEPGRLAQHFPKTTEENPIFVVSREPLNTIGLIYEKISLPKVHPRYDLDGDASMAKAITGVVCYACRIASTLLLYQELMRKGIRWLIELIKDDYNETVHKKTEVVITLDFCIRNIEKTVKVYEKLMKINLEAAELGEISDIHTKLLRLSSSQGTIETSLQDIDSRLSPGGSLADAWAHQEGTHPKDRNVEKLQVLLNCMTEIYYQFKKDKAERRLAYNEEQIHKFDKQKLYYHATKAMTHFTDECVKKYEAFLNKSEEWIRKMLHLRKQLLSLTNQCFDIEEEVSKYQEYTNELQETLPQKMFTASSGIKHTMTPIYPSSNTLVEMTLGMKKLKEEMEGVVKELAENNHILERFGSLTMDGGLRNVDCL
# [2] = molecular target: T2, Testis-specific serine/threonine-protein kinase 1 (Homo sapiens) (UniProt Q9BXA7); details: at 0.1 µM
# T2 sequence (whole entry): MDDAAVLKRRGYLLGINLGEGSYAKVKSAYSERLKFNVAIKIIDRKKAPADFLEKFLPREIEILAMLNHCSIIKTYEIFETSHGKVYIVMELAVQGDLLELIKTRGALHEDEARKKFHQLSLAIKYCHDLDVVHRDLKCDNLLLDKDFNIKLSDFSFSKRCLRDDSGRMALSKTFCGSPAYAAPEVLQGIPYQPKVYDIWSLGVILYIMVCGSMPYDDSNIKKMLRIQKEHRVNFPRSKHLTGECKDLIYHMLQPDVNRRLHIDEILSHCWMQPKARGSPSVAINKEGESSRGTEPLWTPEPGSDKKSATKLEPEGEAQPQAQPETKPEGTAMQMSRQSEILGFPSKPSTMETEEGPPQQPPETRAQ
# [3] = molecular target: T2, Testis-specific serine/threonine-protein kinase 1 (Homo sapiens); details: at 1 µM
# [4] = molecular target: T3, Testis-specific serine/threonine-protein kinase 2 (Homo sapiens) (UniProt Q96PF2); details: at 0.1 µM
# T3 sequence (whole entry): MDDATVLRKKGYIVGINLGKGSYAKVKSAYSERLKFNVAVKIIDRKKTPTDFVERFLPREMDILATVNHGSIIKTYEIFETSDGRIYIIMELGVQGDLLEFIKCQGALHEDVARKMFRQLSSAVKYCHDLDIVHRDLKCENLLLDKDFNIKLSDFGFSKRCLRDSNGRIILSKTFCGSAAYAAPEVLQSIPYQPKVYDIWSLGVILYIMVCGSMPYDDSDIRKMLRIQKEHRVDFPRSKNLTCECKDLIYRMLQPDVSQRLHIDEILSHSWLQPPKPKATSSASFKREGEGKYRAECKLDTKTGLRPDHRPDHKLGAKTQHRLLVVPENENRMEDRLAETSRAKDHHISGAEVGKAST
# [5] = molecular target: T3, Testis-specific serine/threonine-protein kinase 2 (Homo sapiens); details: at 1 µM
# [6] = molecular target: Casein kinase I isoform alpha (Homo sapiens) (UniProt P48729); details: at 0.1 µM
# [7] = molecular target: Casein kinase I isoform alpha (Homo sapiens) (UniProt P48729); details: at 1 µM
# [8] = molecular target: Casein kinase I isoform gamma-1 (Homo sapiens) (UniProt Q9HCP0); details: at 0.1 µM
# [9] = molecular target: Casein kinase I isoform gamma-1 (Homo sapiens) (UniProt Q9HCP0); details: at 1 µM
# [10] = molecular target: Casein kinase I isoform gamma-2 (Homo sapiens) (UniProt P78368); details: at 0.1 µM
# [11] = molecular target: Casein kinase I isoform gamma-2 (Homo sapiens) (UniProt P78368); details: at 1 µM
# [12] = molecular target: Casein kinase I isoform gamma-3 (Homo sapiens) (UniProt Q9Y6M4); details: at 0.1 µM
# [13] = molecular target: Casein kinase I isoform gamma-3 (Homo sapiens) (UniProt Q9Y6M4); details: at 1 µM
# [14] = molecular target: Cyclin-dependent kinase 1 (Homo sapiens) (UniProt P06493); details: at 0.1 µM
# [15] = molecular target: Cyclin-dependent kinase 1 (Homo sapiens) (UniProt P06493); details: at 1 µM
# [16] = molecular target: Cyclin-dependent kinase 2 (Homo sapiens) (UniProt P24941); details: at 0.1 µM
# [17] = molecular target: Cyclin-dependent kinase 2 (Homo sapiens) (UniProt P24941); details: at 1 µM
# [18] = molecular target: Cyclin-dependent kinase 2 (Homo sapiens) (UniProt P24941); details: at 0.1 µM; remark: listed apart in the source
# [19] = molecular target: Cyclin-dependent kinase 2 (Homo sapiens) (UniProt P24941); details: at 1 µM; remark: listed apart in the source
# [20] = molecular target: CDK3/Cyclin E (Homo sapiens) (UniProt P24864+Q00526); details: at 0.1 µM;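 also: reported percentages are mean inhibition values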
# CDK3/Cyclin E (Homo sapiens), sequence (P24864 whole entry, looked up): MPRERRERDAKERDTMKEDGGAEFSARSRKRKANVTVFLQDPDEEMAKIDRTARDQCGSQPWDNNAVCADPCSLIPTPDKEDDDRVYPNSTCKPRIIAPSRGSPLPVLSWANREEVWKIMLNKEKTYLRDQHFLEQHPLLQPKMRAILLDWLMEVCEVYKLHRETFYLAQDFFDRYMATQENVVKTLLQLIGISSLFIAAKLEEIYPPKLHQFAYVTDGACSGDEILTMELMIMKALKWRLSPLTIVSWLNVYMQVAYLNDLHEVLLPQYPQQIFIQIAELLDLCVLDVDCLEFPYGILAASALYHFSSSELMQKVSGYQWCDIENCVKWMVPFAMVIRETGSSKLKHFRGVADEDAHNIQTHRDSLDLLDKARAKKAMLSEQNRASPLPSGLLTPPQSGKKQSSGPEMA
# CDK3/Cyclin E (Homo sapiens), sequence (Q00526 whole entry, looked up): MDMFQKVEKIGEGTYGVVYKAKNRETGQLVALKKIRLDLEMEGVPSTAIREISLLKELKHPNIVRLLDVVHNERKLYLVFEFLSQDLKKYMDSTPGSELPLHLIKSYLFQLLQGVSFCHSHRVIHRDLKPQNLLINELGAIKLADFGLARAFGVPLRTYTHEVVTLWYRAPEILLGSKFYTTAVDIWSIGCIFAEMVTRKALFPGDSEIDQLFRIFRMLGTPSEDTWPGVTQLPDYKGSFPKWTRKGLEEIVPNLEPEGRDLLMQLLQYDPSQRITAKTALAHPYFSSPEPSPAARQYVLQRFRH
# Casein kinase I isoform gamma-3 (Homo sapiens), sequence (Q9Y6M4 whole entry, looked up, canonical isoform): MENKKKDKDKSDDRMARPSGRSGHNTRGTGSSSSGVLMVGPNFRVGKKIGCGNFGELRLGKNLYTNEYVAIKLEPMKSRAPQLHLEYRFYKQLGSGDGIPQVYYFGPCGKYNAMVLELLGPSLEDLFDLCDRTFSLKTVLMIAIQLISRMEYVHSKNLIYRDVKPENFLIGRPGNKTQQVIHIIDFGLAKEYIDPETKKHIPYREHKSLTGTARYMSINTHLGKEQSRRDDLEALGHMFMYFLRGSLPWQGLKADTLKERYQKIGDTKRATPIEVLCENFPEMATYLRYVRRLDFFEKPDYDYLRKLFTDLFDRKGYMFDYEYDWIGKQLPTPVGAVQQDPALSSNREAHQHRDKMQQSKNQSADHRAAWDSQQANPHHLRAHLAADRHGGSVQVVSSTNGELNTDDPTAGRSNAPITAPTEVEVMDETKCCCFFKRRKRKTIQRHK
# Casein kinase I isoform gamma-2 (Homo sapiens), sequence (P78368 whole entry, looked up, canonical isoform): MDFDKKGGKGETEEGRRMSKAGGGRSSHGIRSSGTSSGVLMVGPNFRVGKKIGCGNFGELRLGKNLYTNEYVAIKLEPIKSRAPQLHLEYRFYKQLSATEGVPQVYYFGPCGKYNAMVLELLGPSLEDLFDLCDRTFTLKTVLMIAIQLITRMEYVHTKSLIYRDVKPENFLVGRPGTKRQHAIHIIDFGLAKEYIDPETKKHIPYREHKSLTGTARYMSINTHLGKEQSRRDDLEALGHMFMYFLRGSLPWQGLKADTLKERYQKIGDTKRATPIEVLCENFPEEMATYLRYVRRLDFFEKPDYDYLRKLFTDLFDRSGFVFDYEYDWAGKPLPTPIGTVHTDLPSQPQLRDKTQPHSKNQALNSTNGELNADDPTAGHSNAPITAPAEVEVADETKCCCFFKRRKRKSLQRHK
# Casein kinase I isoform gamma-1 (Homo sapiens), sequence (Q9HCP0 whole entry, looked up, canonical isoform): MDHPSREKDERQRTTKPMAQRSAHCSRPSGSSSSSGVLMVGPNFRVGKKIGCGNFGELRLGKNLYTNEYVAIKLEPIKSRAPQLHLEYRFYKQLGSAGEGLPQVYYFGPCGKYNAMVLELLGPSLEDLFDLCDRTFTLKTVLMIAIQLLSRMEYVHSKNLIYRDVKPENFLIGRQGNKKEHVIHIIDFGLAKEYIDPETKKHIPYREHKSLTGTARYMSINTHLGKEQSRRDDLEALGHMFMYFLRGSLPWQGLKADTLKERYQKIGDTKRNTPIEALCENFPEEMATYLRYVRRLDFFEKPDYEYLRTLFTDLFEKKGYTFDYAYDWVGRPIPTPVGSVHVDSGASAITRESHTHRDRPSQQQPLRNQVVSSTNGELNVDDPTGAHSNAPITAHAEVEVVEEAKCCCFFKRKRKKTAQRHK
# Cyclin-dependent kinase 1 (Homo sapiens), sequence (P06493 whole entry, looked up): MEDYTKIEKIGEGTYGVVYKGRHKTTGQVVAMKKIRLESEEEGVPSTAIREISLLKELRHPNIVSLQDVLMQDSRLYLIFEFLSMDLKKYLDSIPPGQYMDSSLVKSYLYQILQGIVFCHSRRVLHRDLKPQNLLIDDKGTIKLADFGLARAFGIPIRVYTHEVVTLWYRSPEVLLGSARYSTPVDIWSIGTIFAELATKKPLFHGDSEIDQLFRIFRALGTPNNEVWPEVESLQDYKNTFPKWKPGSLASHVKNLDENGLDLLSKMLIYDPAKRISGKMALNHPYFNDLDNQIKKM
# Casein kinase I isoform alpha (Homo sapiens), sequence (P48729 2-337 limits assumed): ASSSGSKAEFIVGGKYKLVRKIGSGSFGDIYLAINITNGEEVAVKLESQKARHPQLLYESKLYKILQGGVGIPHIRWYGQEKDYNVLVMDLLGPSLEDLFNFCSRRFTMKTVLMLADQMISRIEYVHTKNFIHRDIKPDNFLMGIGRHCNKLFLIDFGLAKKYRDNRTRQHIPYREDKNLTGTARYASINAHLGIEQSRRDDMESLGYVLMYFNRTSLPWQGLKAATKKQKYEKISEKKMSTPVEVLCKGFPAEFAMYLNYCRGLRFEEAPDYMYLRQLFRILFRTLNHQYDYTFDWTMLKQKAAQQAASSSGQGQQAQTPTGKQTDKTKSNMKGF
Compound,inhibition [1] [%],inhibition [2] [%],inhibition [3] [%],inhibition [4] [%],inhibition [5] [%],inhibition [6] [%],inhibition [7] [%],inhibition [8] [%],inhibition [9] [%],inhibition [10] [%],inhibition [11] [%],inhibition [12] [%],inhibition [13] [%],inhibition [14] [%],inhibition [15] [%],inhibition [16] [%],inhibition [17] [%],inhibition [18] [%],inhibition [19] [%],inhibition [20] [%]
Cc1cc(O)cc(C)c1/C=C/c1cncc(-c2nn[nH]n2)c1,5.41,2.79,2.61,1.18,0.73,7.75,10.6,1.82,3.8,0.59,3.73,-0.15,1.13,-2.89,-3.31,-1.42,2.36,0.42,0.7,2.82
COc1ccc(COc2ccc(Cc3cnc(N)nc3N)cc2OC)cc1,2.86,0.44,-1.27,-0.95,-0.65,0.49,0.48,-0.8,-0.45,-2.36,0.05,-0.67,0.85,1.89,1.42,–,–,–,–,2.3
CS(=O)(=O)Nc1ccc(N/C=C2\C(=O)Nc3ccccc32)cc1,14.2,0.15,2.2,-1.89,-1.19,-2.3,7.96,-1.92,1.81,-1.68,2.22,0.3,3.9,1.78,9.18,1.42,18.1,2.53,22,3.36
COc1cc(C=NNc2ncnc3c2cnn3-c2ccccc2)ccc1O,21.5,5.71,1.92,1.3,-1.3,4.04,6.98,1.27,3.26,2.04,18.1,1.55,5.99,6.11,35.8,6.03,42.1,2.88,13.7,2.09
COc1cc2ncn(-c3cc(O[C@@H](C)c4ccccc4Cl)c(C(N)=O)s3)c2cc1OC,27,3.02,5.73,1.37,1.24,4.77,4.44,4.61,5.05,4.07,5.19,3.46,3.53,-0.28,2.69,–,–,–,–,-0.85
Cc1nn(C)c2cc(N(C)c3ccnc(Nc4cccc(S(N)(=O)=O)c4)n3)ccc12,10.3,3.95,5.39,1.61,2.71,0.9,0.72,2.37,2.59,1.72,2.93,0.54,3.06,0.25,5.8,-0.61,2.33,2.2,8.5,1.91
NC(=O)c1ccc(-c2nc(-c3ccccn3)c(-c3ccc4c(c3)OCO4)[nH]2)cc1,2.25,2.68,0.88,1.76,0.84,13.1,48.5,1.97,4.22,1.5,3.29,1.05,5.91,0.26,2.49,–,–,–,–,3.35
CCn1c(-c2nonc2N)nc2c(C#CC(C)(C)O)nc(CN3CCCC3)cc21,9.67,0.35,9.75,-1.26,-0.69,-1.27,-0.92,-0.23,0.92,-0.27,0.03,-1.33,0.33,1.45,2,2.04,-0.71,0.5,1.53,2.36
Fc1cccc(COc2ccc(Nc3ncnc4cc(-c5ccc[nH]5)sc34)cc2Cl)c1,3.65,2.48,2.76,1.09,2.13,0.63,0.84,-1.43,-0.95,-1.97,-1.46,-2.89,-1.56,-1.89,1.88,-1.97,-1.57,-0.46,2.07,3.58
CCn1c(-c2nonc2N)nc2c(N3CCCC3)nccc21,2.54,0.01,-0.07,-0.87,0.44,-0.35,0.23,-0.72,-0.83,-0.88,-0.7,-0.94,-0.62,0.79,2.89,1,–,0.81,5.24,0.91
O=C1NC(=O)C(c2ccc(Cl)cc2)=C1Nc1ccc(Cl)c(C(=O)O)c1,0.78,-1.77,-3.14,-1.44,-2.14,0.85,-1.03,-1.57,-2.04,-1.56,-1.57,-0.68,-1.39,0.08,1.14,-1.04,-8.99,-0.37,0.53,-0.7
CCn1c(-c2nonc2N)nc2cnc(Oc3cccc(NC(=O)c4ccc(OCCN5CCOCC5)cc4)c3)cc21,7.42,24.3,72.8,2.29,3.44,0.67,1.31,3.07,2.93,2.55,3.09,1.57,1.58,0.45,3.69,2.58,7.1,2.65,5.1,-0.07
COc1ccccc1Nc1ncc(-c2ccccc2)o1,2.91,4.78,4.46,2.44,2.11,2.14,2.52,4.56,5.25,4.37,3.85,3.77,5.78,–,0.64,2.24,3.34,1.7,4.15,-1.03
CCCN1CCC(Oc2cc(Nc3nc(Nc4cccc(F)c4C(N)=O)c4cc[nH]c4n3)c(OC)cc2Cl)CC1,2.35,21.3,57.3,7.49,26.8,0.93,12.1,-0.95,8.29,-0.58,6.61,-0.08,20.9,-0.34,0.53,1.48,5.95,-0.16,0.71,0.11
